Records with an inconclusive call do not appear. Active and inactive are the calls of the source. The call rests on the fitted dose curve; in most records, active means well fitted inhibition curve with a large enough effect; inconclusive means small, poorly fitted or top-dose-only effect; inactive means flat fitted curve, though single readings scatter.
Columns and labels:
HEK293 = assay: Cytotoxic Profiling of Annotated Libraries Using Quantitative High-Throughput Screening (AID 1296008); settings: Five cell lines viability, CellTiter-Glo ATP luminescence, 48-72 h; max response: hits give low values; on max response: on the % scale 0 is the no-effect control and ±100 the full control effect
In short: (§1)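 Compounds were pin-transferred onto cells and incubated 48 or 72 hr at 37 degree Celsius, 95% humidity. CellTiter-Glo was added, plates sat 10 min at room temperature, then ATP-coupled luminescence was imaged as the viability read-out.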

HaCat [1] = assay: as above; settings: Five cell lines viability, CellTiter-Glo ATP luminescence, 48-72 h; max response: hits give low values
In short: as §1

KB-3-1 = assay: as above; settings: Five cell lines viability, CellTiter-Glo ATP luminescence, 48-72 h; max response: hits give low values
In short: as §1

NIH3T3 = assay: as above; settings: Five cell lines viability, CellTiter-Glo ATP luminescence, 48-72 h; max response: hits give low values
In short: as §1

HACAT [2] = assay: qHTS assay to identify novel small-molecules to repurpose for Merkel cell carcinoma treatment (AID 1296009); settings: MCC and control cell lines, CellTiter-Glo viability, 72 h; at 44.8 µM (top of the series) unless noted
In short: (§2)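 Luminescence from CellTiter-Glo, read 10 min after addition at room temperature, reported viability following a 72 hr, 37 degree celsius treatment with NPC or MIPE compounds in titration; values normalized to plate controls.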

HEK293T = assay: as above; settings: MCC and control cell lines, CellTiter-Glo viability, 72 h; series mostly up to 44.8 µM
In short: as §2
Further: nearly all actives have a fitted effect of over 60% in size.

CCC(C)(O)C(O)C(=O)OCc1ccc(O[C@@H]2O[C@H](CO)[C@@H](O)[C@H](O)[C@H]2O)c(OC)c1 (some centres not stated)
inactive: outcome (HEK293) | outcome (HaCat [1]) | max response (KB-3-1) 4.31% | outcome (NIH3T3) | outcome (HACAT [2]) inactive [at 17.4 µM] | Potency (HEK293T)

C=C1CC[C@H]2[C@@](C)(CCC(O)[C@@]2(C)CO)[C@@H]1C/C=C(/C(=O)O)C(O)CO (some centres not stated)
inactive: outcome (HEK293) | outcome (HaCat [1]) | max response (KB-3-1) 7.71% | outcome (NIH3T3) | outcome (HACAT [2]) | Potency (HEK293T)

COc1cc(CCc2ccccc2)c(C(=O)O)c2c1CC(C(C)(C)O)O2 (configuration not stated)
inactive: outcome (HEK293) | outcome (HaCat [1]) | outcome (KB-3-1) | outcome (NIH3T3) | outcome (HACAT [2]) | Potency (HEK293T)

COc1c2c(c(C)c3c1C(=O)OC3)OC1(C)CC(O)C3(O)C(C)(C)OC(=O)CCC3(C)C1C2 (configuration not stated)
inactive: outcome (HEK293) | outcome (HaCat [1]) | max response (KB-3-1) 8.81% | outcome (NIH3T3) | outcome (HACAT [2]) inactive [at 17.4 µM] | Potency (HEK293T)

CC1(C)CC(=O)N(CCCCN2CCN(c3ncccn3)CC2)C(=O)C1
inactive: outcome (HEK293) | outcome (HaCat [1]) | max response (KB-3-1) 4.21% | outcome (NIH3T3) | outcome (HACAT [2]) | Potency (HEK293T)

C=CC1(C)C=C2C(=O)CC3C(C)(C)CCCC3(C(=O)O)C2(O)CC1 (configuration not stated)
inactive: outcome (HEK293) | outcome (HaCat [1]) | outcome (KB-3-1) | max response (NIH3T3) -3.47% | outcome (HACAT [2]) | Potency (HEK293T)

CCS(=O)(=O)N1CCC([C@@H](C)n2c(C)c(C(=O)NCc3c(OC)cc(C)[nH]c3=O)c3ccccc32)CC1
inactive: outcome (HEK293) | outcome (HaCat [1]) | max response (KB-3-1) 9.76% | outcome (NIH3T3) | outcome (HACAT [2]) | Potency (HEK293T)

OCCc1ccc(O[C@@H]2O[C@H](CO)[C@@H](O)[C@H](O)[C@H]2O)c(O)c1
inactive: outcome (HEK293) | outcome (HaCat [1]) | outcome (KB-3-1) | max response (NIH3T3) -4.15% | outcome (HACAT [2]) | Potency (HEK293T)

COC1(CC(C)C)NC(=O)C(O)(Cc2ccccc2)NC1=O (configuration not stated)
inactive: outcome (HEK293) | outcome (HaCat [1]) | max response (KB-3-1) -4.71% | outcome (NIH3T3) | outcome (HACAT [2]) | Potency (HEK293T)

CCCOc1ccn2c(C(C)=O)cc(-c3ccccc3S(C)(=O)=O)c2c1
inactive: outcome (HEK293) | outcome (HaCat [1]) | max response (KB-3-1) 3.55% | max response (NIH3T3) -3.04% | outcome (HACAT [2]) | Potency (HEK293T)

CC(O)C(O)/C=C/C=C/C(=O)O[C@@H]1C=C2COC(=O)[C@]2(O)[C@@]2(C)CCCC(C)(C)C12 (some centres not stated)
inactive: outcome (HEK293) | outcome (HaCat [1]) | max response (KB-3-1) 8.55% | outcome (NIH3T3) | outcome (HACAT [2]) inactive [at 17.4 µM] | Potency (HEK293T)

C=C(C)[C@H]1C[C@@H](O)C(=C)CC[C@@H](O)C(=C)[C@@H](O)C1
inactive: outcome (HEK293) | outcome (HaCat [1]) | outcome (KB-3-1) | max response (NIH3T3) -1.51% | outcome (HACAT [2]) | Potency (HEK293T)

COC(=O)C1=CO[C@@H](O[C@@H]2O[C@H](CO)[C@@H](O)[C@H](O)[C@H]2O)[C@@H]2[C@@H](C(=O)OC)[C@@H](O)C(O)[C@H]12 (some centres not stated)
inactive: outcome (HEK293) | outcome (HaCat [1]) | max response (KB-3-1) 0.336% | max response (NIH3T3) 1.13% | outcome (HACAT [2]) inactive [at 17.4 µM] | Potency (HEK293T)

CC1=CC[C@]2(C(=O)O[C@@H]3O[C@H](CO[C@@H]4O[C@H](CO)[C@@H](O[C@@H]5O[C@@H](C)[C@H](O)[C@@H](O)[C@H]5O)[C@H](O)[C@H]4O)[C@@H](O)[C@H](O)[C@H]3O)CC[C@]3(C)C(CCC4[C@@]5(C)C[C@@H](O)[C@H](O)[C@@](C)(CO)C5CC[C@]43C)C2C1C (some centres not stated)
inactive: outcome (HEK293) | outcome (HaCat [1]) | max response (KB-3-1) 0.857% | outcome (NIH3T3) | outcome (HACAT [2]) inactive [at 9.27 µM] | outcome (HEK293T) inactive [at 9.27 µM]

CC1(C)CC[C@]2(C(=O)O[C@@H]3O[C@H](CO)[C@@H](O)[C@H](O)[C@H]3O)CC[C@]3(C)C(=CCC4[C@@]5(C)C[C@@H](O)[C@H](O)C(CO)(CO)C5CC[C@]43C)C2[C@@H]1O (some centres not stated)
inactive: outcome (HEK293) | outcome (HaCat [1]) | max response (KB-3-1) 8.19% | outcome (NIH3T3) | outcome (HACAT [2]) inactive [at 17.4 µM] | Potency (HEK293T)

CO[C@@H](Cc1ccc(OCCc2nc(-c3ccccc3)oc2C)c2ccsc12)C(=O)O
inactive: outcome (HEK293) | outcome (HaCat [1]) | max response (KB-3-1) -3.49% | outcome (NIH3T3) | outcome (HACAT [2]) | Potency (HEK293T)

Clc1ccc(CN[C@H]2CCN(c3ncc(Br)cn3)C2)c(Cl)c1
inactive: outcome (HEK293) | outcome (HaCat [1]) | max response (KB-3-1) -14.8% | max response (NIH3T3) 4.57% | outcome (HACAT [2]) | Potency (HEK293T)

Source: PubChem BioAssay (NCATS)
